Results published in PubChem BioAssay AID623911 (Vanderbilt High Throughput Screening Facility, 2012).
Among all 2,100 compounds or so, about 770 (37%) were called active.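 Rule for the calls: active = by-eye trace score of 1 for enhancers or -1 for inhibitors, so actives lie on both sides (some results past the limit were not filed as active); inactive = score 0, or 3 fluorescent, or 4 baseline rise.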 The list shows a part of the results.

What follows are molecules tested against G protein-activated inward rectifier potassium channel 2 (Homo sapiens) + G protein-activated inward rectifier potassium channel 1 (Homo sapiens) (UniProt P48051+P48549) (assay: GIRK1/2 thallium flux modulators, retest, confirmation, cell-based, HEK293 rmGlu8/hGIRK1/2, FluoZin-2 (AID 623911)). Settings: HEK293 rmGlu8/hGIRK1/2, thallium flux FluoZin-2; actives lie on both sides; glutamate co-added at its EC20 level.
G protein-activated inward rectifier potassium channel 2 (Homo sapiens) + G protein-activated inward rectifier potassium channel 1 (Homo sapiens), sequence (P48051 whole entry, looked up): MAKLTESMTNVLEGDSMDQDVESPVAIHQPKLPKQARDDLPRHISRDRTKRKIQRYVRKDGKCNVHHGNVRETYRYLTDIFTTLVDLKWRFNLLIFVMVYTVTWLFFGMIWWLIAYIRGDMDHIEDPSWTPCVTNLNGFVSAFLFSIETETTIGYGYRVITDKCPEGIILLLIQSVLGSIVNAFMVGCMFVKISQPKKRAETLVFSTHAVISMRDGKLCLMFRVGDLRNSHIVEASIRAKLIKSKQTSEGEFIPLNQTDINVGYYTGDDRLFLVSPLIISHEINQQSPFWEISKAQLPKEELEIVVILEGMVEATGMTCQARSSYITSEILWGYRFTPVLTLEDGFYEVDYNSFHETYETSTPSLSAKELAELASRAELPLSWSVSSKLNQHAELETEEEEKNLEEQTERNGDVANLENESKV
G protein-activated inward rectifier potassium channel 2 (Homo sapiens) + G protein-activated inward rectifier potassium channel 1 (Homo sapiens), sequence (P48549 whole entry, looked up): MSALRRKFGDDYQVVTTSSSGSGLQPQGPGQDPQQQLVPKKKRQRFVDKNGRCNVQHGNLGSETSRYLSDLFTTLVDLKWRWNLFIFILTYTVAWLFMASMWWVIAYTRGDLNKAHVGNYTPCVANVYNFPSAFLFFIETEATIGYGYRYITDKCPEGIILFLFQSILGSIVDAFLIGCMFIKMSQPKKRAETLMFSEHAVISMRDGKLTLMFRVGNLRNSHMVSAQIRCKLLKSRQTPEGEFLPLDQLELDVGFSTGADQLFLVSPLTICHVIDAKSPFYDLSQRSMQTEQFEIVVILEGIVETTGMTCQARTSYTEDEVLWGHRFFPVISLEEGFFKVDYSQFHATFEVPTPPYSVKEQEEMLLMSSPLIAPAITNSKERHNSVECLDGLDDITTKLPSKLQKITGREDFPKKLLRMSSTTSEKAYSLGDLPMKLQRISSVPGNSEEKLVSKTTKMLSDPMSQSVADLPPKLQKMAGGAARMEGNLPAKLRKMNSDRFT

| SMILES | manual score |
| --- | --- |
| Cc1cccc(NC(=S)NC(=O)CCc2ccccc2)c1 | 0 (inactive) |
| O=C1CC(c2ccncc2)c2cc3c(cc2N1)OCCO3 (stereo not given) | 0 (inactive) |
| Clc1ccc(OCCn2ccnc2)c(Cl)c1 | 0 (inactive) |
| CCOC(=O)N/N=C/c1c(C)nn(-c2ccccc2Cl)c1Cl | 0 (inactive) |
| O=C(NC(=S)N1CCN(Cc2ccc3c(c2)OCO3)CC1)c1ccc(Cl)cc1 | 1 (active) |
| O=C(c1ccc2c(=O)n(C3CCCC3)c(=S)[nH]c2c1)N1CCc2ccccc21 | 0 (inactive) |
| Cc1ccccc1/C=c1\s/c(=C\C(=O)C(C)(C)C)[nH]c1=O | 0 (inactive) |
| CCOC(=O)CSc1nc(C)c2cc(OC)ccc2n1 | 0 (inactive) |
| O=C(Oc1ccccc1)c1cccc(COC(=O)c2cnccn2)c1 | 0 (inactive) |
| O=C(NNS(=O)(=O)c1cc(Cl)cc(Cl)c1)c1sccc1-n1cccc1 | 1 (active) |
| COC(=O)c1ccc(NS(=O)(=O)c2ccc(SC)cc2)cc1 | 0 (inactive) |
| CC(C)(C)c1ccc(-c2n[nH]c(=S)n2C2CCCC2)cc1 | 0 (inactive) |
| Cc1ccc(/C=C/C(=O)c2ccccc(=O)c2O)cc1C | 1 (active) |
| O=C(Nc1cc(Cl)ccc1Oc1ccccc1)c1ccccc1F | 0 (inactive) |
| COc1ccc(N2CCCn3c2nc2c3c(=O)n(Cc3ccccc3F)c(=O)n2C)c(OC)c1 | -1 (active) |
| Cc1ccc(CNC(=O)Cc2csc(Nc3nc(=S)[nH]c4ccccc34)n2)cc1 | 0.5 (inactive) |
| CC(=C/c1ccccc1)/C=N/n1c(-c2ccco2)n[nH]c1=S | 0 (inactive) |
| CCN1c2ccccc2-c2nc3ccccc3n2C1c1ccco1 (stereo not given) | 0 (inactive) |
| CN1CCN(Cc2cccc(Oc3ccc(Cl)cc3)c2)CC1 | 0 (inactive) |
| CN=C1S/C(=C\c2cc(C)n(-c3ccccc3F)c2C)C(=O)N1C | 0 (inactive) |
| O=C(NC(=S)NCCc1ccccc1)c1ccccc1 | 0 (inactive) |
| CN(C)Cc1c(O)ccc2occ(C(O)c3ccccc3)c12 (stereo not given) | -1 (active) |
| CCC1c2ccc(C)n2CCN1C(=O)Nc1ccccc1C(=O)OC (stereo not given) | 0 (inactive) |
| CCCCCCCCc1nc(=S)[nH][nH]1 | 0.5 (inactive) |
| O=C(CNC1CCCCCC1)Nc1ccc(N2CCCC2)cc1 | 0 (inactive) |
| S=c1nc(-c2ccc(Br)cc2)oc2c1CCCC2 | 1 (active) |
| O=C(c1ccco1)N1CCN(C(=O)c2cnn3c2NC(c2cccs2)CC3C(F)(F)F)CC1 (stereo not given) | 0 (inactive) |
| COc1ccc(OCCCN2CCCCCC2)cc1 | 0 (inactive) |

| SMILES | manual score |
| --- | --- |
| O=C(NC(=S)N(CCCCO)C1CCCCC1)c1sc2ccccc2c1Cl | 1 (active) |
| CC(C)Oc1cccc(C(=O)NC(=S)N2CCN(c3ccc(C(F)(F)F)cc3[N+](=O)[O-])CC2)c1 | 1 (active) |
| Cc1ccc(S(=O)(=O)n2cnc3cc([N+](=O)[O-])ccc32)cc1C | 0 (inactive) |
| CCSc1nnc(NC(=O)NC(CC)(C(F)(F)F)C(F)(F)F)s1 | 1 (active) |
| CCN(CC)C(=O)CSc1nc2ccccc2c(=O)n1-c1ccccc1OC | 0 (inactive) |
| CC(C)CNC(=S)NNC(=O)c1csc2c1CCC(C)C2 (stereo not given) | 0 (inactive) |
| Cc1ccc(NC(=O)CSC(N)=O)cc1Cl | 1 (active) |
| CC1CC(C)CN(Cc2nc(N)nc(Nc3ccc4ccccc4c3)n2)C1 (stereo not given) | 0 (inactive) |
| Cn1c(C(=O)OC(C(=O)NC2CCCCC2)c2ccncc2)cc2sccc21 (stereo not given) | 0 (inactive) |
| CC(C)CCNC(=O)C(C)N(C(=O)Cn1nnc(-c2ccc(F)cc2)n1)C1CCCC1 (stereo not given) | 0.5 (inactive) |
| CCOC(=O)c1ccc(NC(=S)NC(=O)COc2ccccc2)cc1 | 0.5 (inactive) |
| O=C(c1ccc2nccnc2c1)N1CCN(Cc2ccc3c(c2)OCO3)CC1 | 1 (active) |
| CCC(=O)Nc1ccc2c(c1)ncn2-c1ccc(OC)cc1 | 0 (inactive) |
| CCOc1ccccc1NC(=O)Nc1cccc(C(C)=O)c1 | 0 (inactive) |
| CCOC(=O)c1ccccc1NC(=O)CSc1nnc(Cc2cccn2C)n1-c1ccc(C)cc1 | -1 (active) |
| Cc1ccc2nsnc2c1NC(=S)NC(=O)c1ccco1 | 1 (active) |
| O=C(CC(=O)c1cc(Cl)ccc1O)c1ccccc1 | 0 (inactive) |
| Cc1ccc(C(=O)Nc2cnc3ccccn3c2=O)cc1 | 0 (inactive) |
| COc1ccc(C(=O)NC(=S)NC(C)C)cc1Br | 0.5 (inactive) |
| CC(C)c1nc(N2CCN(C(=O)c3ccccc3)CC2)c(C#N)c2c1COC(C)(C)C2 | -1 (active) |
| O=C(NNC(=S)Nc1cccc2ccccc12)c1cccc(Br)c1 | 1 (active) |
| O=C(Nc1ccc2[nH]c(=S)sc2c1)c1ccccc1 | 1 (active) |
| O=C(NC(=S)Nc1ccccc1N1CCOCC1)c1ccco1 | 1 (active) |
| CCCCC(=O)Nc1ncc2c(n1)CC(C)(C)CC2=O | 0 (inactive) |
| Cc1c(Cl)cccc1NC(=S)/C(=C(\[O-])c1ccc(Cl)s1)[n+]1ccccc1 | 0 (inactive) |
| CN=C(C)C1=C(O)C(C(=O)OC)C(C)(C)CC1=O (stereo not given) | 0 (inactive) |
| Cc1cccc(NC(=S)NNC(=O)c2csc(C(C)C)c2)c1 | 1 (active) |
